Results filed as inconclusive are left out. Unmarked numbers belong to inactive results. Activity calls are given as the source filed them. Calls come from the whole dose curve; as a rule, active = well fitted inhibition curve with a large enough effect; inconclusive = small, poorly fitted or top-dose-only effect; inactive = no such curve, though single readings can be large or run the other way.

The test system of assay [1] is Zika virus NS2B-NS3 protease (unlinked complex). The experiment in a line: Primary screen GU Rhodamine qHTS for Zika virus inhibitors: Unlinked NS2B-NS3 protease assay (AID 1347159). Note: nearly all actives have a fitted effect of over 60% in size. To be noted: Recombinant ZIKV NS2B-NS3 protease, Rhodamine110 substrate fluorescence; series mostly up to 107 µM. Summed up:
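Enzyme 25 nM in Tris-HCl pH 8.0 + 0.01% Tween 20; compounds up to 114 microM, 15 min RT dark; + Rhod110 substrate 1.5 microM; read t0 and 15 min; delta fluorescence → % inhibition → 4-parameter Hill fit.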
For orientation: qHTS replaces the single test concentration by a dilution series.

In assay [2] the test system is Zika virus NS2B-NS3 protease (linked construct). Kind of assay: Primary screen NINDS Rhodamine qHTS for Zika virus inhibitors (AID 1347160). Note: nearly all actives have a fitted effect of over 55% in size. To be noted: purified NS2B-NS3 protease, Rhodamine110 substrate fluorescence; series mostly up to 57.1 µM. The method in brief: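 Enzyme (25 nM, linked NS2B-NS3) was preincubated 15 min with compound in 10 mM Tris-HCl pH 8.0, 0.01% Tween 20. Rhodamine110 substrate (1.5 microM) was then added and fluorescence read at start and after 15 min.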
% is set by controls: 0 for no effect and ±100 for the full control effect; potency is the fitted concentration of half-maximal effect.

Regarding `C=C(C(=O)OC)C1C(O)CC2(C)C(=O)CCC(O)(CO)C2C1O` (stereo not drawn), the Potency result in assay [1] and in assay [2] was “inactive” throughout.

In the case of `Cc1cc(C)cc(C(=O)NOCCCCCC(=O)NO)c1`, the Potency entry in assay [1] and in assay [2] was “inactive” throughout.

Consider `c1ccc(-c2csc(N3CCOCC3)n2)cc1`, for which the Potency entry in assay [1] and in assay [2] was “inactive” each time.

With `CC1CCC2(C=O)C(CO)=CCCC2C1(C)CC(=O)O` (stereo not drawn), the results for the Potency in assay [1] and in assay [2] were 11.2 µM (active) and 12.6 µM (active), respectively.

Consider `CC(=O)O[C@@](C)(C(=O)/C=C/C(C)(C)O)[C@H]1[C@H](O)C[C@@]2(C)[C@@H]3CC=C4[C@@H](C=C(O)C(=O)C4(C)C)[C@]3(C)C(=O)C[C@]12C`, for which the Potency result in assay [1] and in assay [2] was “inactive” each time.

For the compound `CC1(C)CC2C=C(C(=O)O)C3COC(=O)C(O)(CO)C23C1` (stereo not drawn), the Potency entry in assay [1] and in assay [2] was “inactive” each time.

As for `CCNC(=O)Nc1ccc(-c2nc3c(c(N4CCOC[C@@H]4C)n2)CCN(c2ncccn2)C3)cc1`, the Potency result in assay [1] and in assay [2] was “inactive” each time.

With `C[C@@H]1CC[C@]2(C(=O)O[C@@H]3O[C@H](CO)[C@@H](O)[C@H](O)[C@H]3O)CC[C@]3(C)C(=CCC4[C@@]5(C)C[C@@H](O)[C@H](O)[C@@](C)(C(=O)O[C@H]6[C@H](O)C[C@@]7(C)C(CC[C@]8(C)C7CC=C7[C@H]9[C@](C(=O)O[C@@H]%10O[C@H](CO)[C@@H](O)[C@H](O)[C@H]%10O)(CC[C@@H](C)[C@@]9(C)O)CC[C@]78C)[C@@]6(CO)C(=O)O)C5CC[C@]43C)[C@@H]2[C@]1(C)O` (stereo partly drawn), the figures for the activity change, negative = inhibition in assay [1] and in assay [2] were -16.4% [at 19.1 µM] and -25.7% [at 10.7 µM], respectively.

As to `COc1cc(N2CCOCC2)ccc1Nc1ncc(Cl)c(Nc2ccccc2NS(C)(=O)=O)n1`, the Potency result in assay [1] and in assay [2] was “inactive” throughout.

Turning to `COC(=O)[C@@H](O)[C@H]1[C@@]2(C)CC3(O)[C@@H](C(=O)[C@H]2O)[C@]24O[C@]25CC(=O)O[C@@H](c2ccoc2)[C@]5(C)CCC4[C@]13C` (stereo partly drawn), the Potency entry in assay [1] and in assay [2] was “inactive” each time.

`CC1=C(C)C(=O)OC(C(C)C2CCC3C4C5OC5C5(O)CC(OC6OC(CO)C(OC7OC(C)C(O)C(O)C7O)C(O)C6O)CC(O)C5(C)C4CCC23C)C1` (stereo not drawn): the Potency result in assay [1] and in assay [2] was “inactive” throughout.

As for `O=C(O)COCCN1CCN([C@H](c2ccccc2)c2ccc(Cl)cc2)CC1`, the Potency result in assay [1] and in assay [2] was “inactive” each time.

Take `Nc1ncnc2c1ncn2CCNCCCCCO`: the Potency result in assay [1] and in assay [2] was “inactive” each time.

Consider `O=C1NC2CCc3nc4ccccc4c(=O)n3C2=Nc2ccccc21` (stereo not drawn), for which the Potency result in assay [1] and in assay [2] was “inactive” in each case.

With `CCN(Cc1cccnc1)C(=O)CN(c1ccc(OC)nc1)S(=O)(=O)c1ccccc1C`, the Potency result in assay [1] and in assay [2] was “inactive” each time.

On to `CC1(C)CC[C@]23CO[C@@]4(CCC5[C@@]6(C)CC[C@H](O[C@@H]7OC[C@H](O[C@@H]8O[C@H](CO)[C@@H](O)[C@H](O)[C@H]8O)[C@H](O)[C@H]7O[C@@H]7O[C@H](CO)[C@@H](O[C@@H]8O[C@H](CO)[C@@H](O)[C@H](O)[C@H]8O)[C@H](O)[C@H]7O)[C@@](C)(CO)C6CC[C@@]5(C)[C@]4(C)C[C@H]2OC2OCC(O)C(O)C2O)C3C1` (stereo partly drawn), for which the activity change, negative = inhibition in assay [1] was 15.7% [at 19.1 µM]. Also, in assay [2], the outcome was “inactive [at 10.7 µM]”.

`Cc1ccc([N+](=O)[O-])cc1S(=O)(=O)N(C)/N=C/c1cnc2ccc(Br)cn12`: the Potency entry in assay [1] and in assay [2] was “inactive” in each case.

With `O=C(NCc1cccc(O)c1)Nc1nc(-c2ccncc2)cs1`, the Potency result in assay [1] and in assay [2] was “inactive” each time.

In the case of `NC(=O)c1cnc(NCCc2ccc(O)c(Cl)c2)nc1NCc1ccccc1`, the Potency result in assay [1] and in assay [2] was “inactive” throughout.

With `CC1=C2C[C@H]3O[C@@]3(C)CCC3O[C@@]3(C)C[C@@]2(O)OC1=O` (stereo partly drawn), the Potency result in assay [1] and in assay [2] was “inactive” in each case.

Take `Cc1ccc(-c2c(C(=O)CF)n(CCCO)c3ncnc(N)c23)cc1`: the Potency result in assay [1] and in assay [2] was “inactive” in each case.

As to `NC(=O)[C@H](O[C@@H]1O[C@H](CO)[C@@H](O)[C@H](O)[C@H]1O)c1ccccc1`, the Potency result in assay [1] and in assay [2] was “inactive” throughout.

Consider `CC(C)(C)OC(=O)N1CCC(OCc2nc(-c3ccncc3)no2)CC1`, for which the Potency entry in assay [1] and in assay [2] was “inactive” in each case.

With `C=CC(C)(C)c1[nH]c2ccccc2c1C[C@@H]1NC(=O)[C@H](Cc2c[nH]c3ccccc23)NC1=O`, the Potency result in assay [1] and in assay [2] was “inactive” each time.

In the case of `Cc1cc(OCc2nnc(SC3CCCC3)n2-c2cccnc2)ccc1-c1ccc(S(C)(=O)=O)cc1`, the Potency entry in assay [1] and in assay [2] was “inactive” in each case.

For the compound `CC1=CC(=O)CC2C1(O)CCC(C)C21CC(c2ccoc2)OC1=O` (stereo not drawn), the Potency entry in assay [1] and in assay [2] was “inactive” in each case.

Regarding `N#Cc1cc(F)cc(-c2nc(-c3ccccn3)no2)c1`, the Potency entry in assay [1] and in assay [2] was “inactive” each time.

As for `Cc1cc(Nc2nc(NC(C)c3ncc(F)cn3)ncc2Cl)n[nH]1` (stereo not drawn), the Potency result in assay [1] and in assay [2] was “inactive” each time.

Take `CC(C)C[C@H](CC(=O)NO)C(=O)N[C@@H](Cc1ccc2ccccc2c1)C(=O)N[C@@H](C)C(=O)NCCN`: the Potency entry in assay [1] and in assay [2] was “inactive” in each case.

The values are drawn from PubChem BioAssay (NCATS).
